PubChem BioAssay (NCATS)
Results filed as inconclusive are left out. Activity calls are given as the source filed them. Unless noted, calls follow the shape of the dose curve; as a rule, active = well fitted curve in the direction sought with a large enough effect; inconclusive = small, poorly fitted or top-dose-only effect, or another doubt; inactive = no such curve, though single readings can be large; an effect the other way counts as inactive or inconclusive.

Columns and labels:
[1] = target: Lysosomal acid glucosylceramidase (Homo sapiens) (UniProt P04062); assay: Glucocerebrosidase-p2 (AID 348; in the data active = potency below about 10 µM; also: potency is read from the fitted curve at half-maximal effect); conditions: purified GBA, blue fluorogenic substrate, 40 min
How it was run: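 Compounds titrated from 0.6 nM upwards against 0.2 nM enzyme in pH 5.9 citric acid/KH2PO4, taurocholate, tween-20; blue fluorogenic substrate 80 uM, 40 min room temperature, stopped and read Ex 365/Em 440 for AC50.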

[2] = AP1 Signaling Pathway (AID 357; active = well fitted curve in either direction with a large enough effect, not every such curve was filed as active; also: % is scaled to controls: 0 for no effect and ±100 for the full control effect); conditions: ME-180 AP-1-bla reporter, EGF-induced, beta-lactamase ratio, 5 h; at 7.69 µM (top of the series) unless noted
How it was run: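 In this screen, ME-180 cells in Opti-MEM with 0.5% dialyzed FBS received EC50 EGF and compound titrations for 5 h. AP-1 reporter beta-lactamase was detected via CCF4 ratio, giving AC50 for positive and negative modulators.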

[3] = target: Cytochrome P450 1A2 (Homo sapiens) (UniProt P05177); assay: p450-cyp1a2 (AID 410; calls by dose curve; also: potency is read from the fitted curve at half-maximal effect); conditions: recombinant CYP1A2, luciferin-ME demethylation, luminescence; series mostly up to 57 µM
How it was run: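 Human CYP1A2 (20nM) demethylated Luciferin-ME at its Km (100uM) in 100mM KPO4. After 10 min compound preincubation, NADPH regeneration ran the reaction 60 min at room temperature. Luciferin was read by luminescence, normalized to 57 uM furafylline.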

[4] = NFAT Signaling Pathway (AID 444; active = well fitted curve in either direction with a large enough effect, not every such curve was filed as active;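 also: carbachol stimulus at about its EC50 of 1 µM final; % is scaled to controls: 0 for no effect and ±100 for the full control effect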); conditions: Jurkat NFAT-bla M1, carbachol, beta-lactamase ratio, 5 h; at 7.69 µM (top of the series) unless noted
How it was run: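 Jurkat cells with NFAT-driven β-lactamase reporter and co-expressed M1 receptor, stimulated with carbachol (final 1 uM, ~EC50), compound titration, 5 h at 37 °C. CCF4 loaded 1 h at RT; 460/530 nm ratio gave %activity and AC50.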

[5] = Stat Signaling Pathway (AID 446; active = well fitted curve in either direction with a large enough effect, not every such curve was filed as active;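 also: ME-180 cervical cancer cells given 40 pM IL-6 alongside compound; SIE-controlled beta-lactamase reporter measured as 460/530 nm FRET emission ratio; % is scaled to controls: 0 for no effect and ±100 for the full control effect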); conditions: ME-180 (cervical carcinoma) SIE beta-lactamase reporter, IL-6 stimulated, 5 h; at 7.69 µM (top of the series) unless noted
How it was run: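 IL-6/STAT signaling read in ME-180 cells via an SIE beta-lactamase reporter. Stimulus was 40 pM IL-6 (its AC50) for 5 hrs, so both activation and inhibition register.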

[6] = target: Glucocorticoid receptor (Homo sapiens) (UniProt P04150); assay: GR-GFP Redistribution (AID 450;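 active = compounds whose dose series gives a full or clear partial fitted curve of increased nuclear translocation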; also: potency is read from the fitted curve at half-maximal effect); conditions: U2OS GR-GFP nuclear translocation, laser cytometry, 2 h
[7] = target: Glucocorticoid receptor (Homo sapiens) (UniProt P04150); assay: GR-EFC Redistribution (AID 451; calls by dose curve; also: potency is read from the fitted curve at half-maximal effect); conditions: CHO-K1 GR-EFC translocation, beta-gal luminescence, 2 h
How it was run: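 CHO-K1 cells expressing nuclear EA and GR-ED fragments of b-gal; compounds titrated up to 46 uM final, 2 h at 37 C. GR nuclear translocation read as complemented b-gal luminescence after 1 h RT detection.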

[8] = target: Mitogen-activated protein kinase 10 (Mus musculus) (UniProt Q61831); assay: JNK3 AlphaScreen Assay (AID 530; active = well fitted curve in either direction with a large enough effect, not every such curve was filed as active;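 also: kinase came from lysate of stimulated human HepG2 cells; signal reports phosphorylation of biotinylated GST-cJun 1-79 at Ser73 with 10 µM ATP; % is scaled to controls: 0 for no effect and ±100 for the full control effect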); conditions: JNK3 lysate, c-Jun phosphorylation; series mostly up to 57.1 µM
How it was run: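 qHTS format: compounds tested as titrations against IL-1beta/TNF-alpha-activated HepG2 lysate JNK3 with biotin-GST-cJun substrate and 10 uM ATP at room temperature. Loss of anti-phospho-cJun AlphaScreen signal indicates inhibition.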

[9] = target: 3',5'-cyclic-AMP phosphodiesterase 4B (Homo sapiens) (UniProt Q07343); assay: qHTS Assay for Inhibitors of PDE-IV (AID 607; active = well fitted activation curve with a large enough effect in the main read-out, with a control signal flat, not every such curve was filed as active; also: % of control where 0% means no effect); conditions: HEK293 ACTOne CNG channel cells, membrane potential fluorescence; series mostly up to 22.9 µM
How it was run: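 Live HEK293 cells with a modified cyclic nucleotide-gated (CNG) channel report intracellular cAMP via membrane-potential dye fluorescence (ex 535/em 590 nm). Endogenous PDE-IV was targeted. Compounds were tested at up to 22.9 uM final; RO 20-1724 100 uM served as control.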

[10] = target: Cytochrome P450 3A4 (Homo sapiens) (UniProt P08684); assay: qHTS Assay for Inhibitors and Substrates of Cytochrome P450 3A4 (AID 884); conditions: recombinant CYP3A4, Luciferin-PPXE luminescence; series mostly up to 57.1 µM; also: potency is read from the fitted curve at half-maximal effect; nearly all actives have a fitted effect of over 50% in size
How it was run: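 20 nM human CYP3A4 with 25 uM Luciferin-PPXE (at KM) in 200 mM KPO4, preincubated 10 min with compound; NADPH regeneration started a 60 min RT reaction. Luciferin detected by luminescence, normalized to 57 uM ketoconazole as full inhibition.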

[11] = target: Cytochrome P450 3A4 (Homo sapiens) (UniProt P08684); assay: qHTS Assay for Activators of Cytochrome P450 3A4 (AID 885); conditions: recombinant CYP3A4, Luciferin-PPXE luminescence, 60 min; series mostly up to 57.1 µM; also: nearly all actives have a fitted effect of over 65% in size
How it was run: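 Quantitative HTS format: compounds preincubated with 20nM human CYP3A4 and Luciferin-PPXE substrate at KM, reaction started by NADPH regeneration, stopped after 60 min, luciferase luminescence read 20 min later.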

[12] = target: Cytochrome P450 2C19 (Homo sapiens) (UniProt P33261); assay: qHTS Assay for Inhibitors and Substrates of Cytochrome P450 2C19 (AID 899); conditions: recombinant CYP2C19, luciferin-H EGE luminescence; series mostly up to 57.1 µM; also: potency is read from the fitted curve at half-maximal effect; nearly all actives have a fitted effect of over 60% in size
How it was run: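 Luminescent read-out of luciferin formed from Luciferin-H EGE (10uM, equal to KM). Enzyme 5nM in 50mM KPO4; compound added, 10 min at 37C, then NADPH regenerating system for 60 min at 37C. Full inhibition defined by 57uM ketoconazole.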

[13] = Confirmation and Secondary Assay for Modulators of Hemoglobin Beta Chain Splicing at IVS2 654 locus (AID 910); conditions: HeLa EGFP-654 splicing reporter, GFP fluorescence, 48 h; series mostly up to 38.3 µM;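 also: HeLa cells stably carrying EGFP split by mutant beta-globin IVS2-654 intron; % of control where 0% means no effect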
How it was run: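 HeLa cells stably expressing EGFP interrupted by β-globin IVS2-654 intron, seeded overnight in Opti-MEM/2% FCS, then treated 2 days at 37 °C. Restored splicing read as total peak GFP intensity per well by laser scanning cytometry (488 nm excitation, 500–520 nm emission); 500 nM antisense PNA as control.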

[14] = Confirmation and Secondary Assay for Modulators of Hemoglobin Beta Chain Splicing at IVS2 705 locus (AID 930); conditions: HeLa EGFP-705 splicing reporter, GFP fluorescence, 48 h; series mostly up to 38.3 µM;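 also: HeLa cells stably expressing the EGFP-705 splicing reporter; GFP fluorescence per well restored by corrected splicing of the IVS2-705 intron in EGFP; % of control where 0% means no effect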
How it was run: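 Per-well GFP, captured at 1 x 8 µm resolution with 488 nm excitation, served as the read-out for HeLa EGFP-705 cells incubated 2 days with test compound versus DMSO.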

[15] = qHTS Assay for Lipid Storage Modulators (AID 1519; calls by dose curve); conditions: Drosophila S3 cells, BODIPY lipid droplet/cell ratio, laser cytometry, cells loaded with oleic acid; for activity change, negative = inhibition: at 57.5 µM (top of the series)
How it was run: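 Cells seeded at 5,000 per well were treated with compounds over a concentration series and loaded with oleic acid (400 uM, as added). Lipid droplet fluorescence (488 nm excitation, 500-530 nm channel) was read by laser-scanning cytometry and normalized to 20 uM Triacsin C.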

[16] = target: Ubiquitin carboxyl-terminal hydrolase 1 (Homo sapiens) (UniProt O94782); assay: Inhibitors of USP1/UAF1: Pilot qHTS (AID 504865); conditions: purified USP1/UAF1, Ub-rhodamine cleavage fluorescence; series mostly up to 54.9 µM; also: nearly all actives have a fitted effect of over 35% in size; also: potency is read from the fitted curve at half-maximal effect
How it was run: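 Enzyme-free wells gave the negative control, while test wells held 1nM USP1/UAF1 preincubated with compound for 15 min at room temperature. Ub-Rho at 150nM final started the reaction, and fluorescence at 480/540 nm was recorded kinetically.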

[17] = Primary qHTS for small molecule stabilizers of the endoplasmic reticulum resident proteome: Secreted ER Calcium Modulated Protein (SERCaMP) assay (AID 1508630); conditions: SH-SY5Y GLuc-SERCaMP (Gaussia luciferase released on ER calcium loss) secretion, thapsigargin, luminescence; series mostly up to 38.4 µM; also: % is scaled to controls: 0 for no effect and ±100 for the full control effect
How it was run: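 GLuc-SERCaMP-expressing SH-SY5Y cells, pretreated 16 h with compound, are challenged with thapsigargin to empty ER calcium stores; after 4 h, coelenterazine is added directly to the medium and luminescence is imaged.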

[18] = target: Cytochrome P450 2C9 (Homo sapiens) (UniProt P11712); assay: qHTS Assay for Inhibitors and Substrates of Cytochrome P450 2C9 (AID 883); conditions: recombinant CYP2C9, luciferin-H luminescence, 60 min; series mostly up to 57.1 µM; also: % is scaled to controls: 0 for no effect and ±100 for the full control effect; nearly all actives have a fitted effect of over 60% in size
How it was run: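 10nM CYP2C9 + 100uM Luciferin-H (=KM), 25mM KPO4; cpd 10 min 37C; NADPH regen, 60 min 37C; stop/detect with P450 Glo-Buffer 20 min; luminescence. Norm. to 57uM sulphaphenazole as full inhibition.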

[19] = target: Dual specificity protein kinase CLK4 (Homo sapiens) (UniProt Q9HAZ1); assay: qHTS Assay for Inhibitors of CDC-like Kinase 4 (ADP-FP Assay) (AID 1795); conditions: Transcreener ADP fluorescence polarization; series mostly up to 50 µM;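 also: recombinant human CLK4 phosphorylating RS repeat peptide at 1 µM ATP; % is scaled to controls: 0 for no effect and ±100 for the full control effect; nearly all actives have a fitted effect of over 60% in size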
How it was run: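 Kinase activity was followed as ADP output, converted from fluorescence polarization with a calibration curve. Reactions ran one hour at low ATP (1 uM) with RS peptide substrate.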

[20] = measured here: cell count channel max response
[21] = measured here: lipid channel max response

Sequence of Cytochrome P450 3A4 (Homo sapiens) (P08684 whole entry, looked up): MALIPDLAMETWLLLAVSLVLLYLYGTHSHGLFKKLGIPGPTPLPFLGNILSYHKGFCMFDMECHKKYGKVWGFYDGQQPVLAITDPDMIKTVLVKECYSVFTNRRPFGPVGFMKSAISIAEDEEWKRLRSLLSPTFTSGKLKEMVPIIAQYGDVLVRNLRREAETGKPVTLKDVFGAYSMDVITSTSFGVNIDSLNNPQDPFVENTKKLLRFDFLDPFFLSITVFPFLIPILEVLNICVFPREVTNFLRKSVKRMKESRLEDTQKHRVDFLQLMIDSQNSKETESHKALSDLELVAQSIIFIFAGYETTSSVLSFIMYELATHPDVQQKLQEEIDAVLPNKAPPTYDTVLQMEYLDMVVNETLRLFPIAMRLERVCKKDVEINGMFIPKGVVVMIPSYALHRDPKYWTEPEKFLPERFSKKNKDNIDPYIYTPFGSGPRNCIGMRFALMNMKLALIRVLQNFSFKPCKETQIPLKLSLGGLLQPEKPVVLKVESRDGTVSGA
Sequence of Cytochrome P450 1A2 (Homo sapiens) (P05177 whole entry, looked up): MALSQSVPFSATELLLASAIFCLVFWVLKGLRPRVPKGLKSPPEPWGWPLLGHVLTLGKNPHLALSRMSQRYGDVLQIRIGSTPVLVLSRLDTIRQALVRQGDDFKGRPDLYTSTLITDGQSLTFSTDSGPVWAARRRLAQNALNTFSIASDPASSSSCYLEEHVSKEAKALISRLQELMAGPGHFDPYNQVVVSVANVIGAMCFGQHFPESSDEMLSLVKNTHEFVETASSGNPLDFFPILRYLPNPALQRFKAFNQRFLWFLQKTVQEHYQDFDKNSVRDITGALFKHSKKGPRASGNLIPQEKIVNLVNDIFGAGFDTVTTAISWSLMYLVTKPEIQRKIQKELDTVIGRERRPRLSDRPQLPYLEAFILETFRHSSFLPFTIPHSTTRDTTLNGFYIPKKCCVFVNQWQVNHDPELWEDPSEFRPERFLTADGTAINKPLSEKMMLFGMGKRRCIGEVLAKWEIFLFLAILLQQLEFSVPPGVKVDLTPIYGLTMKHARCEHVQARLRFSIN
Sequence of Dual specificity protein kinase CLK4 (Homo sapiens) (Q9HAZ1 whole entry, looked up): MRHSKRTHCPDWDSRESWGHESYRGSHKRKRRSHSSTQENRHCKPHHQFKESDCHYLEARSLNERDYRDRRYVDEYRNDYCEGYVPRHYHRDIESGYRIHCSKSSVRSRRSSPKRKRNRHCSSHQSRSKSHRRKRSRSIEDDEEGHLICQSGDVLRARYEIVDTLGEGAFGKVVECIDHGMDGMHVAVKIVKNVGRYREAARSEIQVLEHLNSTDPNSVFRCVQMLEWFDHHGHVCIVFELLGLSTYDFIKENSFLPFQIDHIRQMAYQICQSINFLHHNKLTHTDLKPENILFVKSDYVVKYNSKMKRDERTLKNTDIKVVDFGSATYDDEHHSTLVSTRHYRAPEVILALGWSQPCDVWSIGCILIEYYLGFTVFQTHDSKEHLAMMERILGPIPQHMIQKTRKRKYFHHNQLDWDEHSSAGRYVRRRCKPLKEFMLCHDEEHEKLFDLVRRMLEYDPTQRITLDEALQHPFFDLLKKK
Sequence of Lysosomal acid glucosylceramidase (Homo sapiens) (P04062 whole entry, looked up): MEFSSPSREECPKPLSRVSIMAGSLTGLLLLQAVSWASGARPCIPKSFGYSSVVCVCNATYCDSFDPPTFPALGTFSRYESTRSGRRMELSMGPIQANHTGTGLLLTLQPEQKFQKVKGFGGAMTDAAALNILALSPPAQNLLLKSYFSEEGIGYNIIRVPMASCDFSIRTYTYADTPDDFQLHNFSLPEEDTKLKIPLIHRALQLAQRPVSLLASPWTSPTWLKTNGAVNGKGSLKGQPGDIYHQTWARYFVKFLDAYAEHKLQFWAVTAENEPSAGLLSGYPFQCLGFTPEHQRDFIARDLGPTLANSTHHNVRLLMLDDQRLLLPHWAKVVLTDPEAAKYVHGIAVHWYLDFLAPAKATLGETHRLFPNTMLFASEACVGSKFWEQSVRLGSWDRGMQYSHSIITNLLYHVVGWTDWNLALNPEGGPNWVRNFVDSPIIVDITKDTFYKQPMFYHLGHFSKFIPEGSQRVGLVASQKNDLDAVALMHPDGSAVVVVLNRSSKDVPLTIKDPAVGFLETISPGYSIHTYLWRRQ
Sequence of Glucocorticoid receptor (Homo sapiens) (P04150 whole entry, looked up, the tested form may be a part): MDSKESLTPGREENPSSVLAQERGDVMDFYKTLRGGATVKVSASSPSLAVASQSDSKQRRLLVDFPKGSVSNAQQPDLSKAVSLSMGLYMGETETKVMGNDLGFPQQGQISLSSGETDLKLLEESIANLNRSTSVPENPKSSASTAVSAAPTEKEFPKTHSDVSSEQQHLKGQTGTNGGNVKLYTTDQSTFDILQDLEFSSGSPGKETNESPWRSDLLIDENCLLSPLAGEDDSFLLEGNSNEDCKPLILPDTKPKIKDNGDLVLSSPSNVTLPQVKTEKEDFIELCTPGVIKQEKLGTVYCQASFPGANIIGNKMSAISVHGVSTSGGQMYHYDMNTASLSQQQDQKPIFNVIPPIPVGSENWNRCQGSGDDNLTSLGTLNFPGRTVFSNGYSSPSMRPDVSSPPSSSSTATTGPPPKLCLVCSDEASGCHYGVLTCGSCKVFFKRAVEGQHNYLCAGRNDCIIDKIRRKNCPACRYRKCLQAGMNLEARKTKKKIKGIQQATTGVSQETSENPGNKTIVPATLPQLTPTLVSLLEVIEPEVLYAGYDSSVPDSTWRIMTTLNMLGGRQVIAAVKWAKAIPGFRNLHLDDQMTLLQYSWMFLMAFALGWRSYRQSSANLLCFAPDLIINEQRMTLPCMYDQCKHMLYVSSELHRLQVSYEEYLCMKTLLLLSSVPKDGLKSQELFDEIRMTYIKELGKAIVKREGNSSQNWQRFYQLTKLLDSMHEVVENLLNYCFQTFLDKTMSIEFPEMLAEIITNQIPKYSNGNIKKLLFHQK
Sequence of Ubiquitin carboxyl-terminal hydrolase 1 (Homo sapiens) (O94782 whole entry, looked up): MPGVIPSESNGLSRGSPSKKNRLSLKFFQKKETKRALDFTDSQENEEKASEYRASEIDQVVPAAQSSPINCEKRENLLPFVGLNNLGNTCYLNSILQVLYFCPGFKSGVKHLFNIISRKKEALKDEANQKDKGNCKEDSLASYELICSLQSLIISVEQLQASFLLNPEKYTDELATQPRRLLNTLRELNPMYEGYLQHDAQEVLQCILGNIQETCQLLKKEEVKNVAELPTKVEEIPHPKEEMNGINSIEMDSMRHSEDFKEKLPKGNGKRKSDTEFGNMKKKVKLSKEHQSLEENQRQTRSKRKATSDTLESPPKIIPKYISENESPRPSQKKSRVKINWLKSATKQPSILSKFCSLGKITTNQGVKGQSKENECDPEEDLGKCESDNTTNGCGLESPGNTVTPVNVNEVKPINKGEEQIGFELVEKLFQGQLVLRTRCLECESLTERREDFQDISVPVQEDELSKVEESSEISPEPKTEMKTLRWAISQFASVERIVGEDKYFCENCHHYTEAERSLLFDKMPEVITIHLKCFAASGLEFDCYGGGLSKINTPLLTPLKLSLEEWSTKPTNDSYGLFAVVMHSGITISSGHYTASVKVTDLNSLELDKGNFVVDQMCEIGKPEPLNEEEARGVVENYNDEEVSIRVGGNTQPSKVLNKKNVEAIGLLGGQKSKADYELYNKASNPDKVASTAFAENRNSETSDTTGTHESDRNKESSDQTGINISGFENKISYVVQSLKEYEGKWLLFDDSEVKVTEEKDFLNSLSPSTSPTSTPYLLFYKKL
Sequence of 3',5'-cyclic-AMP phosphodiesterase 4B (Homo sapiens) (Q07343 whole entry, looked up): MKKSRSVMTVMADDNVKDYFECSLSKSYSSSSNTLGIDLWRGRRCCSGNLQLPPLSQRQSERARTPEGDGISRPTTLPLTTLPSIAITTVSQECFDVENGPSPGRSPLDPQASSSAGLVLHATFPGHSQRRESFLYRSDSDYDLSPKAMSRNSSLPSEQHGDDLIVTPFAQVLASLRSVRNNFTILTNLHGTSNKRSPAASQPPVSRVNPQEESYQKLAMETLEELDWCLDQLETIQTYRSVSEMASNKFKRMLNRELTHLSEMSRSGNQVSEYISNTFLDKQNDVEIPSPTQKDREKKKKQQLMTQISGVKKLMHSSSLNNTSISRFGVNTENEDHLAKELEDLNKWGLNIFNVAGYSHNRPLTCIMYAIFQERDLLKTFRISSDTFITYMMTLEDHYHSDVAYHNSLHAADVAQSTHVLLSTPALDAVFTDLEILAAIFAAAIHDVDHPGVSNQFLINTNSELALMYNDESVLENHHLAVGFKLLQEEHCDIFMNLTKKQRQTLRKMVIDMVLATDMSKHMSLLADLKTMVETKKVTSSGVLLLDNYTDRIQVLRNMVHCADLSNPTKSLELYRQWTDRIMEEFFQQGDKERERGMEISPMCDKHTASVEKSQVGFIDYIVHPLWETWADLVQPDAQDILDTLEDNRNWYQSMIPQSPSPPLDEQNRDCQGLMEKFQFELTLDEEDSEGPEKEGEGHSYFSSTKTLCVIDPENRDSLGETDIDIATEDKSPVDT
Sequence of Cytochrome P450 2C19 (Homo sapiens) (P33261 whole entry, looked up): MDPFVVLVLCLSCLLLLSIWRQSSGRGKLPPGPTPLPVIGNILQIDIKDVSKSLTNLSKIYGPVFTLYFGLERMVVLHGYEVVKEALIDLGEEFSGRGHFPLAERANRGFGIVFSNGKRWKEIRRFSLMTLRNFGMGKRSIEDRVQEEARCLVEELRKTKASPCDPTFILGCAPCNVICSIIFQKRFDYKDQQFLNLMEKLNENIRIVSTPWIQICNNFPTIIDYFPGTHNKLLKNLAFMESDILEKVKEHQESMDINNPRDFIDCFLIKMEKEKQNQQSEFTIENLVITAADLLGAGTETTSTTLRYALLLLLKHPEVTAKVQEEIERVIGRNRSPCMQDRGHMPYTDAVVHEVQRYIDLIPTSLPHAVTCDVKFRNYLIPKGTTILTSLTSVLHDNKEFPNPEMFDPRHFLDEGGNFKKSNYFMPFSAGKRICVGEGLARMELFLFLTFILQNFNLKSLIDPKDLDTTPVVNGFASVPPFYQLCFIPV

COc1ccccc1-c1cncnc1NCCc1cnc[nH]1
inactive: Potency [1] > 11.4 µM | activity change, negative = inhibition [2] 1.24% | activity change, negative = inhibition [4] 3.21% | activity, negative = inhibition [5] -11.6% | Potency [6] > 46 µM | Potency [7] > 46 µM | outcome [8] | Potency [9] | Potency [11] | outcome [13] | outcome [14] | activity change, negative = inhibition [15] 11.3% | Potency [16] | Potency [17]
12.9%: max response [15, 20]
26.1%: max response [15, 21]
active: Potency [3] 1.26 µM | Potency [10] 398 nM | Potency [12] 79.4 nM

COc1cccc(-c2nccc(NCc3cccc(C)c3)n2)c1
-3.6%: max response [15, 21]
inactive: Potency [1] > 11.4 µM | activity change, negative = inhibition [2] -15.4% | activity change, negative = inhibition [4] -2.73% | activity, negative = inhibition [5] -25.6% | Potency [6] > 46 µM | Potency [7] > 46 µM | outcome [8] | Potency [9] | Potency [11] | outcome [13] | outcome [14] | activity change, negative = inhibition [15] 7.01% | Potency [17]
-6.39%: max response [15, 20]
active: Potency [3] 0.316 µM | Potency [10] 3980 nM | Potency [12] 6310 nM | Potency [16] 35.5 µM

COCCNc1ccnc(-c2ccccc2C(F)(F)F)n1
inactive: Potency [1] > 11.4 µM | activity change, negative = inhibition [4] 9.65% | activity, negative = inhibition [5] 8.97% | Potency [6] > 46 µM | Potency [7] > 46 µM | outcome [8] | Potency [9] | activity change, negative = inhibition [18] 34.3% [at 2.29 µM] | activity change, negative = inhibition [15] 3.61% | Potency [19] | Potency [16] | Potency [17]
29.2%: max response [15, 21]
25.6%: max response [15, 20]
active: Potency [3] 20 µM

COc1ccccc1-c1cncnc1Nc1ccc(F)cc1
active: Potency [3] 7.94 µM | Potency [10] 158 nM | Potency [12] 5010 nM
20.1%: max response [15, 21]
9.46%: max response [15, 20]
inactive: Potency [1] > 11.4 µM | activity change, negative = inhibition [2] -12.4% | activity change, negative = inhibition [4] 1.41% | activity, negative = inhibition [5] 4.34% | Potency [6] > 46 µM | Potency [7] > 46 µM | outcome [8] | Potency [9] | Potency [11] | outcome [13] | outcome [14] | activity change, negative = inhibition [15] 10.5% | Potency [16] | Potency [17]

COc1cccc(-c2cncnc2Nc2ccc(F)cc2)c1
6.55%: max response [15, 20]
inactive: Potency [1] > 11.4 µM | activity change, negative = inhibition [2] -13.2% | activity change, negative = inhibition [4] 13.9% | activity, negative = inhibition [5] -10.1% | Potency [6] > 46 µM | Potency [7] > 46 µM | outcome [8] | Potency [11] | activity change, negative = inhibition [15] 9.47% | Potency [19] | Potency [17]
active: Potency [10] 794 nM | Potency [12] 398 nM
18.7%: max response [15, 21]

Cc1ccccc1-c1nc(NCc2cccs2)c2ccccc2n1
inactive: activity, negative = inhibition [5] -16.7% | Potency [6] > 46 µM | Potency [7] > 46 µM | outcome [8] | activity change, negative = inhibition [15] 5.52% | Potency [19] | Potency [17]
1.44%: max response [15, 21]
active: Potency [16] 14.1 µM
-1.85%: max response [15, 20]
